The source holds several records for some structures; these can differ, active in one and inactive in another. Calls of active or inactive are those of the source. Rule for the calls: active = hit-call score of the fitted dose curve at least 0.9, where 1 is the maximum; inactive = score below 0.9.

Read-out in this assay: Pselectin, SELP (gene 6403)
Briefly: BSK_4H_Pselectin: BioMAP Diversity Plus: 4H Assay for Pselectin Biomarker Activity (AID 2283026). The conditions noted are these: primary human endothelial cells (HUVEC); actives raise or lower the signal. The procedure: BSK_4H is a cell-based, multiplexed-readout assay that uses umbilical vein endothelium, a human vascular primary cell, with measurements taken at 24 hours after chemical dosing in a 96-well plate.BSK_4H_Pselectin is an assay component measured in the BSK_4H assay. It measures P-Selectin antibody related to regulation of gene expression using ELISA technology.Data from the assay component BSK_4H_Pselectin was analyzed into 1 assay endpoint. This assay endpoint, BSK_4H_Pselectin, was analyzed with bidirectional fitting relative to DMSO as the negative control and baseline of activity. Using a type of binding reporter, gain or loss-of-signal activity can be used to understand changes in the signaling as they relate to the gene SELP. Furthermore, this assay endpoint can be referred to as a primary readout, because this assay has produced multiple assay endpoints where this one serves a signaling function. To generalize the intended target to other relatable targets, this assay endpoint is annotated to the cell adhesion molecules intended target family, where the subfamily is selectins.
The levels of cell surface (or secreted, indicated by the prefix "s") biomarker endpoints were measured by ELISA. Overt cytotoxicity to cells in confluent adherent cultures (all systems other than the BT system) was assessed by measuring total protein levels using sulforhodamine B (SRB) staining in parallel cultures at the time of biomarker measurements, indicated as SRB endpoints. For proliferation assays for adherent cell types, individual cell types are cultured at sub-confluence and relative cell numbers quantified by SRB staining at time points optimized for each system (48 h: 3C and CASM3C systems; 72 h: BT and HDF3CGF systems; 96 h: SAg system). SRB was performed by staining cells with 0.1% SRB after fixation with 10% TCA and reading wells at 560 nm.Viability and proliferation of PBMC (T cells) was quantified by Alamar Blue reduction for the SAg and BT systems. For PBMC viability (referred to as PBMC Cytotoxicity within the assay endpoint names), cells were plated (75,000/well in a 96-well plate) and then chemical samples added for 1 h before addition of activators, SEB and TSST-1 (20 ng/mL final concentration each). Cells were incubated for 90 h. Then, Alamar Blue (20 uL/well) (Invitrogen, Cat DAL1100) was added for 6 h, and the plates were read with a fluorescence microplate reader at 546/580 nm (excitation/emission). For PBMC proliferation, cells were plated and activated as above but incubated for only 16 h prior to addition of Alamar Blue. Plates were read after 6 h.
On to `O=S(=O)(c1ccc(Cl)cc1)c1cc(Cl)c(Cl)cc1Cl`, for which the outcome was inactive.

As for `Cc1ccccc1OP(=O)(Oc1ccccc1C)Oc1ccccc1C`, the AC50 is 8.88 µM (active).

`CCC(C)(C#N)N=NC(C)(C#N)CC` (stereo not given): the outcome was inactive.

With `NC(=O)CCl`, the outcome was inactive.

`O=C(O)C1(c2ccc3c(c2)OC[C@H](Cc2ccc(-c4ccccc4)cc2)[C@H]3O)CCCC1`: the AC50 was 27.1 µM (active).

On to `Cc1c([N+](=O)[O-])c(C)c([N+](=O)[O-])c(C(C)(C)C)c1[N+](=O)[O-]`, for which the outcome was inactive.

Consider `CCCCOC(=O)COC(=O)c1ccccc1C(=O)OCCCC`, for which the outcome was inactive.

As for `c1ccc2sc(SNC3CCCCC3)nc2c1`, the result was inactive.

As for `Oc1cc(Cl)c(Cl)cc1Cl`, the AC50 was 25.6 µM (active).

Regarding `Clc1cccc(Cl)c1Cl`, the result was inactive.

Regarding `O=C1C=CC(=O)c2ccccc21`, the AC50 was 1.62 µM (active).

Consider `CC(C)(C)c1ccccc1O`, for which the result was inactive.

Regarding `O=C(Cc1ccccc1)OCCc1ccccc1`, the outcome was inactive and the AC50 was 2.34 µM (active).

`CCOP(=S)(OCC)SCS(=O)(=O)C(C)(C)C`: the outcome was inactive.

Regarding `Clc1cccc(Cl)c1`, the outcome was inactive.

Regarding `O=[N+]([O-])c1ccc(Nc2ccccc2)cc1`, the result was inactive.

Regarding `Oc1ccc(Cc2ccc(O)cc2)cc1`, the outcome was inactive.

With `O=c1oc2ccccc2c(O)c1C(CC(O)c1ccc(-c2ccc(Br)cc2)cc1)c1ccccc1` (stereo not given), the AC50 was 6.34 µM (active).

In the case of `CCOC(=O)C(SP(=S)(OC)OC)c1ccccc1` (stereo not given), the AC50 was 20 µM (active).

Turning to `CC(C)O.CC(C)O.OCCN(CCO)CCO.OCCN(CCO)CCO.[Ti]`, the result was inactive.

Regarding `Cc1cc(Cl)ccc1N`, the result was inactive.

Consider `CCCCCCCCCCCCc1cccc(S(=O)(=O)O)c1`, for which the result was inactive.

With `Oc1cccc(-c2ccccc2)c1`, the result was inactive.

As for `C[C@]12CC[C@@H](O)C[C@@H]1CC[C@@H]1[C@@H]2CC[C@]2(C)C(=O)CC[C@@H]12`, the result was inactive.

With `Cc1cc(Cl)ccc1OC(C)C(=O)O` (stereo not given), the outcome was inactive.

For the molecule `CCOP(=O)(OCC)OC(=CCl)c1ccc(Cl)cc1Cl`, the AC50 is 35.3 µM (active).

In the case of `COCC(=O)N(c1c(C)cccc1C)[C@H](C)C(=O)OC`, the result was inactive.

For `CCOC(=O)CC(=O)CCl`, the AC50 is 11 µM (active).

Regarding `Nc1c(Oc2ccccc2)cc(O)c2c1C(=O)c1ccccc1C2=O`, the outcome was inactive.

In the case of `CC(C)N(C(=O)CCl)c1ccccc1`, the AC50 is 16.8 µM (active).

Turning to `CC(C)(COCC1CO1)COCC1CO1` (stereo not given), the outcome was inactive.

As for `O=C(CCl)NCO`, the outcome was inactive.

With `CCCCN(CCCC)C(=S)[S-].CCCCN(CCCC)C(=S)[S-].[Ni+2]`, the outcome was inactive.

With `Cc1cccc(OP(=O)(Oc2cccc(C)c2)Oc2cccc(C)c2)c1`, the outcome was inactive.

For the molecule `Nc1ccc(N)cc1`, the result was inactive.

For the molecule `CCCCCCCCCCCCN(C)C`, the outcome was inactive.

As to `N#Cc1cccnc1`, the outcome was inactive.

Consider `CC1(C)[C@H](C(=O)O[C@H](C#N)c2cccc(Oc3ccccc3)c2)[C@@H]1/C=C(\Cl)C(F)(F)F`, for which the outcome was inactive.

For `O=C(N[C@H]1CN2CCC1CC2)c1ccc2c(c1)OCCO2`, the result was inactive.

(Values after PubChem BioAssay (EPA / NIEHS).)
